# In PubChem BioAssay:
# The source made the active and inactive calls.
# Tests used:
# [1] = tested on: PRMT1 (protein arginine N-methyltransferase 1); experiment: small molecules binding arginine methyltransferase PRMT1 – biochemical, small-molecule microarray, 635 nm fluorescence, primary screen (AID 1088); details: higher = more signal;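 also: binding of Prmt1 protein to compounds spotted on small-molecule microarray slides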
# [2] = growth effects on S. cerevisiae YJM789 – YJM789 clinical isolate, OD600, 24 h, basal, primary screen (AID 1089); details: higher = more signal, called active from +8 up or from −8 down;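 also: growth of clinical yeast isolate S. cerevisiae YJM 789 seeded 1000 cells per well; test concentration not given here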
# [3] = S. pombe growth modifiers, basal conditions – strain 972, OD600, 24 h, no modulator, primary screen (AID 1090);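 also: basal condition with compound alone and no growth modifier present; test concentration not given here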; details: S. pombe 972 growth, higher = more signal, called active from +8 up or from −8 down
# [4] = budding yeast growth modifiers under rapamycin – strain BY4716, OD600, 96 h, primary screen (AID 1091); also: test concentration not given here; details: S. cerevisiae BY4716 + rapamycin, higher = more signal, called active from +8 up or from −8 down
# [5] = target: Torsin-1A-interacting protein 2 (Homo sapiens) (UniProt Q8NFQ8); experiment: small molecules binding lysate-expressed LULL1 – cell lysate, human LULL1 lysate, 635/667 nm fluorescence, primary screen (AID 1092); details: small-molecule microarray, hLULL1 lysate binding, 635 nm fluorescence; higher = more signal;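 also: probe is lysate of COS7 cells overexpressing human LULL1; score merges per-feature 667 nm fluorescence with signal-to-noise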
# Torsin-1A-interacting protein 2 (Homo sapiens), sequence (Q8NFQ8 whole entry, looked up): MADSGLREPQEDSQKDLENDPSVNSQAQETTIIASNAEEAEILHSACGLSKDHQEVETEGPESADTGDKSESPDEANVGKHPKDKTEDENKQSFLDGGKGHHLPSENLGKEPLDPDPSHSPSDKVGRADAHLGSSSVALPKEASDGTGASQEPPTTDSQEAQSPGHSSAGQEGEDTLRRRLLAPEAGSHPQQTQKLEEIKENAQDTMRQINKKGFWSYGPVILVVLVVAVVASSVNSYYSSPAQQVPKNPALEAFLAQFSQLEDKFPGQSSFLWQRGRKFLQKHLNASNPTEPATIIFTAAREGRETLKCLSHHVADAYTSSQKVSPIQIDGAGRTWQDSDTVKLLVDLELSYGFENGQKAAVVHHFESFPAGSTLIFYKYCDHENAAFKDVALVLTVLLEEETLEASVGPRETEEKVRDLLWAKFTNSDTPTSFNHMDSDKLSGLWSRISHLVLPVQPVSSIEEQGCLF
# [6] = optical density change of DRC41 E. coli – strain DRC41, OD650, 24 h, E. coli filamentation project, primary screen (AID 1093);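 also: MC1000 strain lacking acrAB efflux and sulA so SOS filamentation is blocked; test concentration not given here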; details: E. coli DRC41 growth, higher = more signal, called active from +8 up or from −8 down
# [7] = probe aLefty2 binding to arrayed compounds – biochemical, biotinylated probe, 635/667 nm fluorescence, primary screen (AID 1094); details: small-molecule microarray, higher = more signal;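 also: score merges spot fluorescence near 667 nm with spot signal-to-noise ratio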
# [8] = tested on: Noggin (protein binding on small-molecule microarray); experiment: small molecules binding Noggin protein – biochemical, 635/667 nm fluorescence, primary screen (AID 1095); details: 635 nm fluorescence, higher = more signal;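 also: score merges 667 nm feature fluorescence with signal to noise over triplicate slides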
# [9] = target: Neurogenic locus notch homolog protein 3 (Homo sapiens) (UniProt Q9UM47); experiment: small molecules binding NOTCH3 protein – biochemical, 635/667 nm fluorescence, primary screen (AID 1096); details: small-molecule microarray, 635 nm fluorescence, higher = more signal
# Neurogenic locus notch homolog protein 3 (Homo sapiens), sequence (Q9UM47 whole entry, looked up): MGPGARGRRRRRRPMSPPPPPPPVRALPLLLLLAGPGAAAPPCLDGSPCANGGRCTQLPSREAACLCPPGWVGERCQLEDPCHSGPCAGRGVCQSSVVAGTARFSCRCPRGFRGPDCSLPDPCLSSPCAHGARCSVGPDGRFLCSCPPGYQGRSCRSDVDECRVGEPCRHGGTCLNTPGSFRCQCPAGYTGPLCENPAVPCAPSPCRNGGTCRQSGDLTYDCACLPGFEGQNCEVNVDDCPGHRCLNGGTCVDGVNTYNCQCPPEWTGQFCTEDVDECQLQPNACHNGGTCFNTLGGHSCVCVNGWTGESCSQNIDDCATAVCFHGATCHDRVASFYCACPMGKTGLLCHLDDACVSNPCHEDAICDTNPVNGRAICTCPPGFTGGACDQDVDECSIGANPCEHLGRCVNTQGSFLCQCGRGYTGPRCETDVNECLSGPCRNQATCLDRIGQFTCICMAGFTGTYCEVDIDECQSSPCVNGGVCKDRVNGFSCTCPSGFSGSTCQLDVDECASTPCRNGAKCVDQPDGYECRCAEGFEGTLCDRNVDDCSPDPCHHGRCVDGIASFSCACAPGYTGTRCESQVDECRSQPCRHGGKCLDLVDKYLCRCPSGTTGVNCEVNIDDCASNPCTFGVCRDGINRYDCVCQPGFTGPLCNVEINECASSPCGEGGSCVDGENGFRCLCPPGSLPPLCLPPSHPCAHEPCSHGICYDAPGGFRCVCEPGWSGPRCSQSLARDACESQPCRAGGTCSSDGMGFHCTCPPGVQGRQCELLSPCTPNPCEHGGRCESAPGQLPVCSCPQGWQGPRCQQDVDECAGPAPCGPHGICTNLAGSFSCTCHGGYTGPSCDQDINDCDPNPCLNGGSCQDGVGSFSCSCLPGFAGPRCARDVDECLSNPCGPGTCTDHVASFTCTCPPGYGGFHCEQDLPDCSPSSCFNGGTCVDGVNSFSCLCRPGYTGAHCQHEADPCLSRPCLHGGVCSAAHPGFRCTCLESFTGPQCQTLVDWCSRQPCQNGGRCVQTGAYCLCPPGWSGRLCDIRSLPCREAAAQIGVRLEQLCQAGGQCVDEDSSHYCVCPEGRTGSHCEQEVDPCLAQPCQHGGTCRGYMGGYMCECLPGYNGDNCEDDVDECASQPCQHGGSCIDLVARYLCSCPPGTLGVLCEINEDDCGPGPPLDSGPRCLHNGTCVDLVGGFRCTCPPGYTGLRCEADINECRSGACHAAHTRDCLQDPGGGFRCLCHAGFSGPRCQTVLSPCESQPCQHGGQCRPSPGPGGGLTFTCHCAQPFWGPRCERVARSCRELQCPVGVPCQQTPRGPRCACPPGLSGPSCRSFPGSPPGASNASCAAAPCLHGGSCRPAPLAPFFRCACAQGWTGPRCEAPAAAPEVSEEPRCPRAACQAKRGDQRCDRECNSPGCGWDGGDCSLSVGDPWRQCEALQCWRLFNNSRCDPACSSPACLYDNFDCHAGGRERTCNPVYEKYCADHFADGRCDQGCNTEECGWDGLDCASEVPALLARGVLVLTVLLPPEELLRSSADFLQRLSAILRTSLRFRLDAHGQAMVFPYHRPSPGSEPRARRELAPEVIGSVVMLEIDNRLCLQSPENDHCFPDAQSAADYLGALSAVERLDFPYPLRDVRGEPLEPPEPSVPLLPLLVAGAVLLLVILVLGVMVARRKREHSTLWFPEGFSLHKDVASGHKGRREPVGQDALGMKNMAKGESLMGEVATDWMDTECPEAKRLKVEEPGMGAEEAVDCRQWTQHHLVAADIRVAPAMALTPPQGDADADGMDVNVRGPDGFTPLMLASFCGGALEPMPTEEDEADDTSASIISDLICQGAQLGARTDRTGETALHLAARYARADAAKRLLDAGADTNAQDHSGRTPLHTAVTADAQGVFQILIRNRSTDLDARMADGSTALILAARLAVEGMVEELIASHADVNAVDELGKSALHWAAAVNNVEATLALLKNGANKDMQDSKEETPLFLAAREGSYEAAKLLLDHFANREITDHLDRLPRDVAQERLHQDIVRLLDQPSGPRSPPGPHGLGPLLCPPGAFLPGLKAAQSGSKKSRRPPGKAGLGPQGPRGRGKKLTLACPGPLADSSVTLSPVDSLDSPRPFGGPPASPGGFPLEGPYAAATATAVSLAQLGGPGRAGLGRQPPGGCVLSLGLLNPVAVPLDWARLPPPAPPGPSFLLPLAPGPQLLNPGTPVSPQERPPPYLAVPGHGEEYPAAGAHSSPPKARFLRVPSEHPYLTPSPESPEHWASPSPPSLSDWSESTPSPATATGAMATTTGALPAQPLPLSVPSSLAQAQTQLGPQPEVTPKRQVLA
# [10] = probe aEGFR binding to arrayed compounds – biochemical, biotinylated probe, 635/667 nm fluorescence, primary screen (AID 1097); details: small-molecule microarray, higher = more signal;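 also: probe is a biotinylated anti-EGFR antibody binding compounds printed on slides; score combines fluorescence near 667 nm and signal to noise of each spot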
Structure (SMILES),composite z-score [1],z-score [2],z-score [3],z-score [4],composite z-score [5],z-score [6],composite z-score [7],composite z-score [8],composite z-score [9],composite z-score [10]
O=C(NN=C1C[C@@H](O)[C@@H](O)[C@@H]2[C@@H]3C(=O)N(c4ccc(F)cc4F)C(=O)[C@@H]3CC[C@@H]12)OCc1ccccc1,-0.127,0.615 (inactive),0.664 (inactive),-0.442 (inactive),1.03,0.203 (inactive),-0.11,-0.0944,0.57,-0.0616
O=C1O[C@@H](c2ccccc2)[C@@H](c2ccccc2)N2[C@@H](c3ccc(OCCO)cc3)[C@]3(C(=O)Nc4ccccc43)[C@@H](C(=O)N3CCN(c4ncccn4)CC3)[C@H]12,1.53,1.94 (inactive),1.4 (inactive),4.77 (inactive),2.97,0.856 (inactive),1.04,0.952,1.1,0.0679
CC(C)=NOCc1ccc(-c2cc(-c3ccccc3)no2)cc1,-1.06,0.237 (inactive),0.256 (inactive),0.213 (inactive),0.108,0.383 (inactive),-0.252,0.429,0.152,-0.163
CN(C)CCCNC(=O)[C@@H]1c2ccccc2C(=O)N(Cc2ccccc2)[C@H]1c1ccc(CO)cc1,0.0881,0.115 (inactive),-0.699 (inactive),-0.848 (inactive),0.282,0.442 (inactive),0.555,-0.848,-1.21,0.259
C[C@H]1Cc2c(-c3ccccc3)nc3c(c2CO1)CN(CCOc1ccccc1)CC3,1.56,-0.0387 (inactive),-1.24 (inactive),-0.142 (inactive),2.3,1.91 (inactive),-0.161,0.472,1.12,-0.0114
CCCCCCc1nc(CCCc2cc3c(c(CCCCCC)n2)[Si](C(C)C)(C(C)C)O[C@H]3c2ccccc2)cc2c1[Si](C(C)C)(C(C)C)O[C@H]2c1ccccc1,0.0913,-0.449 (inactive),-0.643 (inactive),-0.146 (inactive),-0.769,-1.43 (inactive),-0.233,0.522,0.279,-0.11
COC(=O)[C@@]1(Cc2ccc(OC)cc2)[C@H]2c3cc(C(=O)N4CCCC4)n(Cc4cc(F)c(F)c(F)c4)c3C[C@H]2CN1C(=O)c1ccccc1,1.25,0.68 (inactive),1.39 (inactive),7.41 (inactive),3.39,-1.19 (inactive),1.44,-0.131,1.01,1.17
CC(CCC(=O)OC[C@H]1O[C@H](C#Cc2ccccc2)C=C[C@@H]1Oc1ccc(C)cc1)=NOC[C@@H](O)COCc1ccco1,-0.25,0.594 (inactive),0.134 (inactive),0.108 (inactive),-0.486,0.147 (inactive),-0.356,-3.08,-1.76,-0.428
O=C1C[C@@H](O)[C@@H](O)[C@@H]2[C@@H]3C(=O)N(C4CCCCC4)C(=O)[C@@H]3CC[C@H]12,0.387,-0.16 (inactive),-0.268 (inactive),0.0415 (inactive),0.294,0.666 (inactive),-0.185,0.467,0.786,-0.127
C=CCOC(=O)[C@H]1[C@@H]2C(=O)O[C@@H](c3ccccc3)[C@@H](c3ccccc3)N2[C@@H](c2ccc(OCCOC(=O)[C@H]3C[C@H]4C(=O)N[C@@H](Cc5ccccc5)C(=O)N4[C@H]3c3ccc(O)cc3)cc2)[C@]12C(=O)Nc1ccccc12,1.55,1.44 (inactive),1.14 (inactive),4.4 (inactive),2.4,1.37 (inactive),-0.0174,1.6,1.06,0.0499
O=C1C[C@]2(c3ccc([N+](=O)[O-])cc3)C(=O)N(CCN3CCOCC3)c3cc(CO)ccc3[C@H]2N1CC12CC3CC(CC(C3)C1)C2,-0.286,-1.31 (inactive),-0.324 (inactive),-2.77 (inactive),1.81,0.679 (inactive),0.0023,-0.323,0.111,-0.156
COc1ccccc1CN1C(=O)c2ccccc2[C@@H](C(=O)NCC(F)(F)F)[C@@H]1c1ccc(CO)cc1,1.55,0.21 (inactive),0.74 (inactive),-0.296 (inactive),2.37,1.49 (inactive),-0.107,1.11,1.06,-0.179
CCc1cc2c(nc1CC)CCN(CCC(C)=NOC[C@@H](O)COCc1ccco1)C2,1.54,-0.907 (inactive),-0.871 (inactive),-0.935 (inactive),-1.51,0.903 (inactive),0.469,1.68,1.05,0.441
COCCOC(=O)N1C(=O)[C@@]2(c3ccccc31)[C@H](C(N)=O)[C@H]1C(=O)O[C@H](c3ccccc3)[C@H](c3ccccc3)N1[C@@H]2c1ccccc1OCCO,1.53,0.438 (inactive),-0.142 (inactive),3.11 (inactive),1.84,1.24 (inactive),0.16,1.32,1.12,0.261
C[C@@H]1C=CCC(=O)OC[C@H](C)C(=O)N[C@@H](C)C(=O)OC1,0.552,0.664 (inactive),0.406 (inactive),-0.113 (inactive),-0.412,0.715 (inactive),-0.293,0.828,0.254,0.0886
O=C1[C@H]2[C@H]3[C@H](O)[C@H](O)CC(=NOCc4ccccc4)[C@H]3CC[C@H]2C(=O)N1C[C@@H]1CCCO1,-0.107,-0.139 (inactive),0.531 (inactive),-0.351 (inactive),0.78,0.0096 (inactive),-0.238,0.322,0.48,-0.123
CO[C@H]1COC(=O)CC=C[C@H](C)[C@@H](NS(=O)(=O)c2ccc(C)cc2)COC(=O)CC=C[C@@H]1C,0.855,-3.93 (inactive),-2.23 (inactive),-2.35 (inactive),-0.716,-1.11 (inactive),-0.118,0.659,0.66,-0.12
COc1cccc([C@H]2Oc3ccc(OC)cc3C(=NO[C@H](C)c3cn([C@@H]4COC[C@H]4O)nn3)[C@@H]2O)c1,-0.499,0.0141 (inactive),0.874 (inactive),0.467 (inactive),-0.077,-0.398 (inactive),-0.126,-0.427,-1.34,-0.267
CN(C)CCCNC(=O)[C@@H]1c2ccccc2C(=O)N(Cc2cc(F)cc(C(F)(F)F)c2)[C@H]1c1ccc(CO)cc1,1.56,-0.414 (inactive),-0.627 (inactive),-0.917 (inactive),2.93,-0.66 (inactive),-0.166,-0.0315,-1.2,-0.174
O=C1O[C@@H](c2ccccc2)[C@@H](c2ccccc2)N2[C@@H](c3ccc(OCCO)cc3)[C@]3(C(=O)Nc4ccc(C#CCCO)cc43)[C@@H](C(=O)N3CCCCCCC3)[C@H]12,1.54,1.15 (inactive),-0.507 (inactive),2.23 (inactive),3.83,0.694 (inactive),1.35,1.39,1.08,0.249
CO[C@@H]1COC(=O)CCC[C@@H](C)[C@H](OC)COC(=O)CCC[C@H]1C,0.408,0.376 (inactive),0.852 (inactive),0.294 (inactive),-0.431,-0.0526 (inactive),-0.234,0.6,0.636,-0.0967
C=CC[C@@H]1C=C[C@H](ON=C(C)CCN2CCc3nc(CC)c(CC)cc3C2)[C@@H](CO)O1,1.21,-1.12 (inactive),-0.0455 (inactive),-0.384 (inactive),1.07,0.544 (inactive),0.0522,0.981,0.717,-0.0435
CCN1C(=O)[C@H]2[C@H]3[C@H](O)[C@H](O)CC(=NOCc4ccccc4)[C@H]3CC[C@H]2C1=O,-0.204,-0.896 (inactive),-0.337 (inactive),-0.262 (inactive),0.21,0.632 (inactive),-0.386,0.863,0.469,-0.0953
CCOc1ccc(N2C(=O)/C(=C/C=C/c3ccccc3OC)S(=O)(=O)C2c2cccc([N+](=O)[O-])c2)cc1 (stereo not given),-0.167,-3.8 (inactive),-3.13 (inactive),0.648 (inactive),0.236,0.841 (inactive),-0.0342,0.39,0.638,-0.103
CO[C@H]1COC(=O)[C@H](C)COC(=O)CC=C[C@@H](C)[C@H](OC)COC(=O)CC=C[C@@H]1C,0.438,0.0305 (inactive),-0.818 (inactive),-0.147 (inactive),-0.798,0.614 (inactive),-0.233,0.638,0.336,-0.0302
CCOC(=O)NN=C1C[C@@H](O)[C@@H](O)[C@@H]2[C@@H]3C(=O)N(C4CCCCC4)C(=O)[C@@H]3CC[C@@H]12,-0.319,-1.33 (inactive),-0.895 (inactive),-0.495 (inactive),0.156,0.637 (inactive),-0.028,0.257,0.324,-0.0329
O=C1C[C@@H](O)[C@@H](O)[C@@H]2[C@@H]3C(=O)N(Cc4ccc5c(c4)OCO5)C(=O)[C@@H]3CC[C@@H]12,0.555,0.489 (inactive),0.481 (inactive),-0.246 (inactive),1.01,0.701 (inactive),-0.072,0.495,1.12,0.0414
COc1ccc(O[C@H]2C=C[C@@H](c3ccccc3)O[C@@H]2COC(=O)CCC(C)=NOC(C)CN2CCCCc3nc(C)c(C)cc32)cc1 (stereo not given in full),-0.285,-0.258 (inactive),-1.87 (inactive),-0.889 (inactive),0.283,1.14 (inactive),-0.0769,0.294,-1.33,-0.0614
COC(=O)CC=C[C@H](C)[C@@H](OCc1ccccc1Br)C(C)C,0.204,-0.0851 (inactive),-0.552 (inactive),0.393 (inactive),-0.117,-0.295 (inactive),-0.228,0.168,-0.0294,-0.167
